The source of these data is the supplement of paper PMC6555819.

The subject of this experiment is VDR:RXRa (NR concentration 270 nM, RXRa partner concentration 90 nM). The experiment is described as follows: PBM binding z-score (relative to random genomic background probes); higher = stronger binding; sequences stand for … in GC…GCGATTGACAGCGTAGAATGAAGG
Here is the method:
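Protein-binding microarray (Agilent 4x180K custom design, double-stranded 60-nt probes: 5' GC cap, 34-nt variable region, 24-nt constant primer region; full probe sequence given). Purified or IVT nuclear receptor:RXRα heterodimers (3:1 NR:RXRα, mostly 270:90 nM) or homodimers were incubated for 1 h in PBS with 2% milk and no ligand, then detected with Alexa488 antibodies. Fluorescence from o1-orientation probes (~5 replicates averaged) was converted to z-scores against 500 random hg19 background probes. Variable regions are seed direct-repeat (DR0–DR5) sites, all their single-nucleotide variants and half-site ablations.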
The sequence TCGAGTAGGTTACCAATGGGGCACTCAGCTTTCT returned a PBM binding z-score of 0.142.
Take AGAATGAGGTTATTAAGAGCAGGGAATTGCGGTC: the PBM binding z-score was found to be 2.
In turn, CCTTACGGGTCACTAACAGGTTATAGCATTTGGA yielded a PBM binding z-score of 3.28.
CCTACTGGGCCATTCAGAGGTCATGGATCATATG returned a PBM binding z-score of 3.92.
As for CTTAGCAGGCCAATCTGGGTCACTCAAGGCTTGA, the figure is 0.462; as for CCTATTAGTTGACCATAAGGGCAACAGAAGCTCG, 0.519; as for CGAACTAGGTCATCCAGGACGGTGAATACATTGA, 3.72.
For the sequence TCGAGTAGGTTACCAATGGGGCATTGAGCTTTCT, the PBM binding z-score was -0.0858.
In turn, CGTCAAAGTGCAACTAAGGTAACGTAAAGCACGC registered a PBM binding z-score of 0.866.
GGAAAGAGGGCAAAGTTGATAGCATCTGTCGACG registered a PBM binding z-score of 1.53.
On to CCAGAGAGGTGAGAAGGTAACTCAGCCTCGATTA, for which the PBM binding z-score amounted to 0.23.
In turn, TCTAGTTGGTCAACGGTCACACACTCGAAATGCG yielded a PBM binding z-score of 0.848.
In turn, GTAACGAGGGCAAAGTTGATAGCATCTGTCGACG displayed a PBM binding z-score of 1.53.
Sequence TCATATAGGTAAACAGGTGAAACTCCGTAAGTTA came in with a PBM binding z-score of 1.19.
For CCTTACGGGTGACTCCAGGTTATAGCATCGGAGT, the PBM binding z-score stood at 0.497.
GCGACTGGGGCAAAGCAGGTTACCTTAAGGTTGG displayed a PBM binding z-score of 0.0193.
As for CCATACGGGTCACTGACAGGTTATAGCATTTGGA, the figure is 3.74; as for CGTCCAAGTTCAAGGTAACGTAACAGAAAGCAGC, 2.45.
Consider TAGCCTAGGCCAGATCGGGCCAGTATACGCTATA, for which the PBM binding z-score is -0.802.
On to CCTGCTAGGTTAATGGTCAGCTAAAGCAGCTCGC, for which the PBM binding z-score is -0.293.
As to ACTAGCAGGCCAAGTATGGGTCACTCAAACAAAG, the PBM binding z-score stood at 0.573.
On to TCTGGTAGATCAGCAGGTTAAGAAAGCTGGCCAA, for which the PBM binding z-score was 0.0223.
For CTCGAAAGGTCGTGCTCAGGTGAGTCTACCAAAC, the PBM binding z-score turned out to be 3.35.
On to CCTATTAGTTGACCATAAGGGCTACCGAAGCTCG, for which the PBM binding z-score was 0.25.
As for CTACCAAGGTGAACAAGGACGTTGATTACTATTC, the figure is 3.82; as for TCCTGTAGATCAGCAGGTTAAGAAAGCTGGCCAA, 0.177.
On to ACTCGGAGGACAAAGGTCAGAGCTACGCCAGTGA, for which the PBM binding z-score is 3.36.
Sequence TCATATAGGTATATGCTAGGTGAAAGTCCGATCT returned a PBM binding z-score of 0.832.
As to GCTCGGAGGACAAGGTGAGAGCTTTGTCCGTAGA, the PBM binding z-score was -0.606.
Sequence TAGCCTAGGTCATTCGGGGGCCAGTATAGAAAGC returned a PBM binding z-score of 3.99.
As to ACTAGCAGGCCCAGGGTCACTCAAGATTAGTCCG, the PBM binding z-score turned out to be 2.19.
Consider GGAACGAAGGCAAAGTTGATAGCATCTGTCGACG, for which the PBM binding z-score is -0.832.
As for ATCTCTCGGTAAAGTTCAGTGAAAGATCGATAGA, the figure is 1.1; as for CCTACTGGGCCACGAAAGGTCATTGATTCAGTGA, 4.21.
As for CCGACTGGGGCGGAAAGGTTACCATACCATCCGG, the figure is 1.02; as for TCATATAGGTAAGCAGGTGAAAGTCCGTAAGTTA, 0.388.
TTACCATGGTGAGCTGAGGTCGTTGATCCAACTC returned a PBM binding z-score of 1.57.
As for TCTAGTTGGTCACGGAGGTAACACACGACGGGTA, the figure is 1.03; as for ACTATTAGTGGAGACGAGGGCAACCGATAGGTTG, 0.101; as for TCTAGTTGGTCACGGAGGTCGCACACGACGGGTA, 4.06.
